The full data set covers some 8,800 targets. This sample favours those with a hit. About 0.5% of all pairs of compound and target were hits. A number with no mark means an inactive call.

Chain of UniProt Q9BPZ7 (Q9BPZ7 whole entry, looked up): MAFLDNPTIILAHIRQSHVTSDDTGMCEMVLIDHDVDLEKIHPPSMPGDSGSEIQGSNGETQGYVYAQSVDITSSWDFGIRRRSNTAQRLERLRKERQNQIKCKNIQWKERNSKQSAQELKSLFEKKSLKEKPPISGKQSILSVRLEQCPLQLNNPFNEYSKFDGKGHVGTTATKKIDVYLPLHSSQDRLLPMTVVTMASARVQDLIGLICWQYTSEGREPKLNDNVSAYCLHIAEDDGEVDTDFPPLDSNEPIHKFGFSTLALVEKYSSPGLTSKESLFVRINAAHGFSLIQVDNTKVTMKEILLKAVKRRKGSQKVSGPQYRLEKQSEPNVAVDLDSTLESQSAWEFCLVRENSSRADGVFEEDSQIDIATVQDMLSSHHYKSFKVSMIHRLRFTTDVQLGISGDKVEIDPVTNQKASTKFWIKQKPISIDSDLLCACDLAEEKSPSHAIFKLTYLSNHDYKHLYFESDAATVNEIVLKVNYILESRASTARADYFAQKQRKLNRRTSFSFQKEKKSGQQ
Chain of UniProt P01116 (P01116 whole entry, looked up): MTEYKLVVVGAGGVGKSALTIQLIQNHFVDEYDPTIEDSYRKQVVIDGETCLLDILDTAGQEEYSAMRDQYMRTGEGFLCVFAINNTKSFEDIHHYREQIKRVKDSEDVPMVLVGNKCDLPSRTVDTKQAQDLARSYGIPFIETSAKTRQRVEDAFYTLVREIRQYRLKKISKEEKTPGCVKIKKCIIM
Chain of UniProt Q9UBG0 (Q9UBG0 whole entry, looked up): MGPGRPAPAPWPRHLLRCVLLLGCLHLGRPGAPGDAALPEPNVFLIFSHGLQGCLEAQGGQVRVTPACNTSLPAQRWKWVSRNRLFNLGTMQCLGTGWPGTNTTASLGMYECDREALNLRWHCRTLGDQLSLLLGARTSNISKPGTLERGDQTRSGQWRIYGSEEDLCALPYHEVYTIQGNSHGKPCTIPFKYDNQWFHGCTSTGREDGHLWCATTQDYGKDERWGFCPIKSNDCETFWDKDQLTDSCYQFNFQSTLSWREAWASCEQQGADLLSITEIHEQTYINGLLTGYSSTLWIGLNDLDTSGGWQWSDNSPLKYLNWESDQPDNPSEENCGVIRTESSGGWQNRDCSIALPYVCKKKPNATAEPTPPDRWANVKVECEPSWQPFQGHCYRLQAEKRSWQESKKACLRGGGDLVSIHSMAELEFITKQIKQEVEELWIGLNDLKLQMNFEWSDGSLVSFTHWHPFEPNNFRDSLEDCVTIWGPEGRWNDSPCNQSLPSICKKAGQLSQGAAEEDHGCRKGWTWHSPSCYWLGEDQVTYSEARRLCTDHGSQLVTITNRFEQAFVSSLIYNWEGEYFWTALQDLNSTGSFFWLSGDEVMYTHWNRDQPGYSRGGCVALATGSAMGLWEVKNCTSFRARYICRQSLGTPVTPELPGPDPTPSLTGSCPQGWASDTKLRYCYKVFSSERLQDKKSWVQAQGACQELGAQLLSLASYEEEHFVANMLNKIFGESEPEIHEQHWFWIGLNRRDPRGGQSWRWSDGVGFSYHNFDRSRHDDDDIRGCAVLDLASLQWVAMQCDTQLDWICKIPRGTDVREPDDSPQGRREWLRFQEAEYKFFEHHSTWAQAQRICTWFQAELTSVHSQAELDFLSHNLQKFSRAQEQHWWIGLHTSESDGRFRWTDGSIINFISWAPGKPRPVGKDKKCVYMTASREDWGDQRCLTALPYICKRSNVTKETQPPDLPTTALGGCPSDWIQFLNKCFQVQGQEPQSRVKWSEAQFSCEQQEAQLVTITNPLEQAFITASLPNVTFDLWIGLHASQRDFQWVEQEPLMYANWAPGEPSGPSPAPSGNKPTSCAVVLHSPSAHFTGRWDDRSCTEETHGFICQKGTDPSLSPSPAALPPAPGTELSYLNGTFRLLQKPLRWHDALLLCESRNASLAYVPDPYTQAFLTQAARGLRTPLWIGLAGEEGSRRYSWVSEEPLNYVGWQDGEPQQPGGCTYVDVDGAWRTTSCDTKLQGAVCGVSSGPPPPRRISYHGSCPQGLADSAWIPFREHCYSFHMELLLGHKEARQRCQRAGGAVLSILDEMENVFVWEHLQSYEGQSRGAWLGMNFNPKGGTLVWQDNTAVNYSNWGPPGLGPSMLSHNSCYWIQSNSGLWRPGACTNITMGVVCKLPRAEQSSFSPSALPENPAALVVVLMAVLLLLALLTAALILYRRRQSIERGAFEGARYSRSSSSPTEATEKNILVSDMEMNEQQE
Chain of UniProt Q5T3J3 (Q5T3J3 whole entry, looked up): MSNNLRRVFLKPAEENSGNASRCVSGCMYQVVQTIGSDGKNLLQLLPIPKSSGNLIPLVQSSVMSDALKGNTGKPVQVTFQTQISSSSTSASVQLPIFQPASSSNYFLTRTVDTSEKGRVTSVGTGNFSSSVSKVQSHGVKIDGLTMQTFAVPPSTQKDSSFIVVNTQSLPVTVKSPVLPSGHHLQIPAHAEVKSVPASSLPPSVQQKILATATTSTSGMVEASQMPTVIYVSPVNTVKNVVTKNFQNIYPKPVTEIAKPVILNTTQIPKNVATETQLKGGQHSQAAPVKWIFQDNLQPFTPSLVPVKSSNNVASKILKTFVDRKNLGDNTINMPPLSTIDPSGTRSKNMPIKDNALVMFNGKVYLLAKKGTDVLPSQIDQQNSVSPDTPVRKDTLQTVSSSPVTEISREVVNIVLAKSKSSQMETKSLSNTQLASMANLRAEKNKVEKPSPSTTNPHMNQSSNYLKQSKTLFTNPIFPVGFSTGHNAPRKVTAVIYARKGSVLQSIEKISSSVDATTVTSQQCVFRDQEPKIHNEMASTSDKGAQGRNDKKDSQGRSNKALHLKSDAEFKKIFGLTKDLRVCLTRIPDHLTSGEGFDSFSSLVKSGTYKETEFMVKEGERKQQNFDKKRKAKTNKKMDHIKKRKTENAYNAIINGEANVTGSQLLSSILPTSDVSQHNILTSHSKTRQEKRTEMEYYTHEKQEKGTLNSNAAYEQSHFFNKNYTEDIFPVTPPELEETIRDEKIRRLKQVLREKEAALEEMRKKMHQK
Chain of UniProt Q9H204 (Q9H204 whole entry, looked up): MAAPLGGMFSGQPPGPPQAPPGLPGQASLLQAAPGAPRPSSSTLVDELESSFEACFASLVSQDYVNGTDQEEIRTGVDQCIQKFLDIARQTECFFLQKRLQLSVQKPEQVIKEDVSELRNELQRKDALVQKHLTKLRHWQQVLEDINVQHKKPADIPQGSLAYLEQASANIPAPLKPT
Chain of UniProt Q08380 (Q08380 whole entry, looked up): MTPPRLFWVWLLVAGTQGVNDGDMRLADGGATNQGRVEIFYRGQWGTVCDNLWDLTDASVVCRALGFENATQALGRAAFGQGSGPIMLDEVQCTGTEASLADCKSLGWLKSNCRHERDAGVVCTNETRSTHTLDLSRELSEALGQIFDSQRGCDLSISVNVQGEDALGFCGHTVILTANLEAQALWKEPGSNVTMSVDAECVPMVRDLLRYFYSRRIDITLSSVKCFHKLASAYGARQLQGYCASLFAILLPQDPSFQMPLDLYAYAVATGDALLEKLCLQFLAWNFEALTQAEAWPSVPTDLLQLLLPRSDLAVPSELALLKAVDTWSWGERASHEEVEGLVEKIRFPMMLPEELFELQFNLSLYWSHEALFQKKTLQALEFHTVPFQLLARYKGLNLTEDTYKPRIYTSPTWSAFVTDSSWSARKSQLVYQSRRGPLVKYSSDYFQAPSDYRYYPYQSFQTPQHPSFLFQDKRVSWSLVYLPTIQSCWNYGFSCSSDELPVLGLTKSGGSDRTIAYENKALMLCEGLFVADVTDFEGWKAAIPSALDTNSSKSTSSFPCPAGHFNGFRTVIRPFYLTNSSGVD
Chain of UniProt Q8WXB1 (Q8WXB1 whole entry, looked up): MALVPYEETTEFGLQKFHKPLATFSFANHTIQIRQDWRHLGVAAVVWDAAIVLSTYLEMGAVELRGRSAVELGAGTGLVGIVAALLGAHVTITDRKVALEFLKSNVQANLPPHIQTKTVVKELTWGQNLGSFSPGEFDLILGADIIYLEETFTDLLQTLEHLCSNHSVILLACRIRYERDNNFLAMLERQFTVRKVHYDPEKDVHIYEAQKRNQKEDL
Chain of UniProt P07948 (P07948 whole entry, looked up): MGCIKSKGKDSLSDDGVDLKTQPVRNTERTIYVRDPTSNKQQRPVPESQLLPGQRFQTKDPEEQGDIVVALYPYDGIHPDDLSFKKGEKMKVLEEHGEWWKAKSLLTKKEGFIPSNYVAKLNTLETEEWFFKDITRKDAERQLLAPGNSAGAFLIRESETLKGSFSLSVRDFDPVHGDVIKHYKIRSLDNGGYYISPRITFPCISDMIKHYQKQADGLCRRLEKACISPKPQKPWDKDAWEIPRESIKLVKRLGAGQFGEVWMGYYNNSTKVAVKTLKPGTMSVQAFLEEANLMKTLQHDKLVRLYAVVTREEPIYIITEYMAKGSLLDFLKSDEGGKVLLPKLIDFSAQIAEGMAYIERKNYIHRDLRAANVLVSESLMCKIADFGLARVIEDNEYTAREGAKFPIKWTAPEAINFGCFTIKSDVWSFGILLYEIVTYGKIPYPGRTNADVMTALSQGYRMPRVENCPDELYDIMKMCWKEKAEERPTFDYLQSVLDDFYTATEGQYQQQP
Chain of UniProt Q9NWR8 (Q9NWR8 whole entry, looked up): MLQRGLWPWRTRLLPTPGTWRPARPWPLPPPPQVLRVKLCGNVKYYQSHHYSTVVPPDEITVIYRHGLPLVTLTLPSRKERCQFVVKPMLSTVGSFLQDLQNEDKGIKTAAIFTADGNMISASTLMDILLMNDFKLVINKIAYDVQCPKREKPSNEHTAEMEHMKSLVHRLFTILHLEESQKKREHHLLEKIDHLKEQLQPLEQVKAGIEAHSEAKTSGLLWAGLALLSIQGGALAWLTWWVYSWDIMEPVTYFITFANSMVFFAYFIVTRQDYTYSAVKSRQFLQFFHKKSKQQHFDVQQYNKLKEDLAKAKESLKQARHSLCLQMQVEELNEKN
Chain of UniProt O15243 (O15243 whole entry, looked up): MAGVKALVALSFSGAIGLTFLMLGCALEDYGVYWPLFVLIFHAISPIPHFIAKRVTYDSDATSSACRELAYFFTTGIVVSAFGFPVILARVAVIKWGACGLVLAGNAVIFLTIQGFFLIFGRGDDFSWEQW

Compound in the first assay: CC(C)C1=C2N=C(C=C(N2N=C1)NCC3=CC=CC=C3)NCCCCCCN
Put plainly: log2 fold change, soluble protein after heating vs DMSO (PISA); higher = thermal stabilisation; K562 lysate, 10 uM; active = over 0.2 and 3.5 SD of the protein, either way, in both replicates (recomputed). The method in brief:
(§1)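 Dounce homogenisation of K562 pellets in PBS pH 7.4 with 1 mM MgCl2 produced a crude extract, used at 1 mg/mL protein. Exposure to 10 μM compound lasted 30 min, and aliquots were then heated for 3 min across 48°C-58°C, pooled and brought to 0.5% NP-40 at 4°C. The supernatant after 21,000xg for 90 min was quantified by TMTpro 16plex LC-MS/MS with channel sums equalised. Duplicate values are given as log-two fold change in thermal stability relative to solvent controls.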
As to MPDZ (UniProt O75970), the log2 fold change was -0.015.
On to KIF3C (UniProt O14782), for which the log2 fold change was -0.015.
The same measure, in the same setting: under MRPL22 (UniProt Q9NWU5) stands 0.058.
In the case of LRIF1 (UniProt Q5T3J3), the log2 fold change is 0.089.
As to MCUB (UniProt Q9NWR8), the log2 fold change was -0.063.
With MEGF8 (UniProt Q7Z7M0), the log2 fold change was -0.057.
With MAN2B2 (UniProt Q9Y2E5), the log2 fold change was -0.051.
MRPL27 (UniProt Q9P0M9): the log2 fold change was 0.106.
Regarding LGALS3BP (UniProt Q08380), the log2 fold change was 0.
Same read-out and setting: the result for KRAS (UniProt P01116) reads -0.008; that for MDM1 (UniProt Q8TC05), -0.029; that for LEPROT (UniProt O15243), 0.267.
On to LYN isoform 2 (UniProt P07948), for which the log2 fold change is -0.061.
In the case of MED28 (UniProt Q9H204), the log2 fold change is -0.002.
As for MRPL30 isoform 2 (UniProt Q8TCC3), the log2 fold change is 0.
On the same count and under the same terms, under KRAS isoform 2 (UniProt P01116) stands -0.05.
In the case of METTL21A (UniProt Q8WXB1), the log2 fold change is 0.
As to MAPK7 (UniProt Q13164), the log2 fold change was 0.025.
With MED25 isoform 3 (UniProt Q71SY5), the log2 fold change is -0.023.
The same measure, in the same setting: under MAP4K4 isoform 6 (UniProt O95819) stands -0.021; under KIFC3 isoform 6 (UniProt Q9BVG8), 0.097; under MME (UniProt P08473), -0.012.
Same read-out and setting: the result for LSM11 (UniProt P83369) reads 0.004.
For the target MAPKAP1 (UniProt Q9BPZ7), the log2 fold change is -0.031.
For the target KMT2B (UniProt Q9UMN6), the log2 fold change is 0.53.
On to MRC2 (UniProt Q9UBG0), for which the log2 fold change is -0.015.
With KLC1 isoform 10 (UniProt Q07866), the log2 fold change was -0.129.
Regarding KIF21A (UniProt H0YI78), the log2 fold change was -0.006.

Compound in the next assay: CC1=C(C(CC(=O)N1)C2=CC=C(C=C2)C(F)(F)F)C(=O)NC3=C(C=C4C(=C3)C=NN4)F
The description is as above. In short, it runs like this: as §1
For the target MPDZ (UniProt O75970), the log2 fold change was -0.173.
As to KIF3C (UniProt O14782), the log2 fold change was 0.03.
The same measure, in the same setting: under MRPL22 (UniProt Q9NWU5) stands 0.001; under LRIF1 (UniProt Q5T3J3), -0.143; under MAPK3 (UniProt H0YEX6), 0.029.
For the target MCUB (UniProt Q9NWR8), the log2 fold change is 0.039.
Regarding MAN2B2 (UniProt Q9Y2E5), the log2 fold change is 0.056.
As for MAP3K6 (UniProt O95382), the log2 fold change is -0.12.
Consider MRPL27 (UniProt Q9P0M9), for which the log2 fold change is 0.002.
Consider LGALS3BP (UniProt Q08380), for which the log2 fold change is 1.31.
Consider KRAS (UniProt P01116), for which the log2 fold change was -0.037.
As for MDM1 (UniProt Q8TC05), the log2 fold change was -0.027.
In the case of LYN isoform 2 (UniProt P07948), the log2 fold change is -0.432.
Regarding LIMK1 (UniProt P53667), the log2 fold change is -0.067.
Same read-out and setting: under MED28 (UniProt Q9H204) stands -0.088.
Turning to MRPL30 isoform 2 (UniProt Q8TCC3), the log2 fold change was 0.
For METTL21A (UniProt Q8WXB1), the log2 fold change was -0.019.
LY6E (UniProt Q16553): the log2 fold change is -0.027.
As to MEX3A (UniProt A1L020), the log2 fold change is -0.076.
Turning to MED25 isoform 3 (UniProt Q71SY5), the log2 fold change was 0.038.
On the same count and under the same terms, the result for MME (UniProt P08473) reads -0.024; that for MAPKAP1 (UniProt Q9BPZ7), -0.103.
As to MRC2 (UniProt Q9UBG0), the log2 fold change was 0.002.
Still for that read-out and setting: under KIF21A (UniProt H0YI78) stands 0.107.

Compound in a further assay: CC1=C(C2=C(C=C1)C(=O)C3=CC=CC=C3N2CCCN)C
The description is as above. In short, it runs like this:
as §1
With MPDZ (UniProt O75970), the log2 fold change is 0.062.
With KIF3C (UniProt O14782), the log2 fold change is -0.116.
As for LRIF1 (UniProt Q5T3J3), the log2 fold change is -0.044.
Regarding MCUB (UniProt Q9NWR8), the log2 fold change was -0.219.
The same measure, in the same setting: under MEGF8 (UniProt Q7Z7M0) stands 0.091; under MAN2B2 (UniProt Q9Y2E5), -0.013.
In the case of MRPL27 (UniProt Q9P0M9), the log2 fold change is -0.195.
Regarding KIF18B (UniProt Q86Y91), the log2 fold change is -0.022.
In the case of LGALS3BP (UniProt Q08380), the log2 fold change was 0.453.
For KRAS (UniProt P01116), the log2 fold change is 0.018.
For the target MDM1 (UniProt Q8TC05), the log2 fold change is 0.022.
On to LYN isoform 2 (UniProt P07948), for which the log2 fold change is -0.226.
For the target LIMK1 (UniProt P53667), the log2 fold change is 0.026.
As to MED28 (UniProt Q9H204), the log2 fold change was -0.039.
As for MRPL30 isoform 2 (UniProt Q8TCC3), the log2 fold change is -0.037.
Consider LRRC7 (UniProt Q96NW7), for which the log2 fold change is 0.041.
Turning to KRAS isoform 2 (UniProt P01116), the log2 fold change is -0.011.
For METTL21A (UniProt Q8WXB1), the log2 fold change is -0.138.
Same read-out and setting: under MEX3A (UniProt A1L020) stands 0.003; under MED25 isoform 3 (UniProt Q71SY5), -0.039; under MAP4K4 isoform 6 (UniProt O95819), -0.127.
On to KIFC3 isoform 6 (UniProt Q9BVG8), for which the log2 fold change is -0.231.
On to MME (UniProt P08473), for which the log2 fold change is -0.23.
With LSM11 (UniProt P83369), the log2 fold change is -0.198.
The same measure, in the same setting: the result for MAPKAP1 (UniProt Q9BPZ7) reads 0.061; that for KMT2B (UniProt Q9UMN6), -0.135.
As for MRC2 (UniProt Q9UBG0), the log2 fold change was 0.03.
Still for that read-out and setting: the result for KIF21A (UniProt H0YI78) reads 0.017.

The values above are taken from the supplement of paper PMC10849652.
